# Experimental data as given in paper PMC7862700, “An all-to-all approach to the identification of sequence-specific readers for epigenetic DNA modifications on cytosine”.
# How the values were obtained:
# Assay in all cases: DAPPL (digital affinity profiling via proximity ligation, sequencing); 10 mM Tris-HCl pH 7.5, 50 mM NaCl, 1 mM DTT, 4% glycerol, room temperature, 30 min; GST-TFs on glutathione beads, 16-mer random dsDNA library, 0.1% formaldehyde crosslink after washing; high values mean tight binding
# FLI1 = target: T1, FLI1 (Homo sapiens, UniProt Q01543 1-452); details: protein: recombinant; tags: N-terminal GST; dsDNA, one strand shown
# T1 sequence: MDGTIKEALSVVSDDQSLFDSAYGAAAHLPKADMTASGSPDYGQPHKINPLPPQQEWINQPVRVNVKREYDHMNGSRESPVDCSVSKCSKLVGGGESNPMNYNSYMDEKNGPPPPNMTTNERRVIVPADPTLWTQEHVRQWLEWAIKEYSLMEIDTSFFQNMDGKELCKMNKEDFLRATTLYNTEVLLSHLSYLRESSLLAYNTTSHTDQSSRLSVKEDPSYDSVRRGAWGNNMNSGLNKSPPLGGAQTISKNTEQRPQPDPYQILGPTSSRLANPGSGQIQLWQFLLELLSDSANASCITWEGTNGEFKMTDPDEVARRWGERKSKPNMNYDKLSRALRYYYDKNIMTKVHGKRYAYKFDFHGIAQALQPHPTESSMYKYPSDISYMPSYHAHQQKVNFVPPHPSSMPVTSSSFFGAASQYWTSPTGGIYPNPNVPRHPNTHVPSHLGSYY
# Method in brief: (§1)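 Pools of DNA-barcoded human transcription factors, expressed in yeast as GST fusions on glutathione beads and combined with a tag-only sample, were incubated with 200 nmole of a 16-mer random double-stranded DNA library. Incubation took 30 min at room temperature in Tris/NaCl/DTT/glycerol buffer and was followed by washing, 0.1% formaldehyde crosslinking, proximity ligation (BsaI/T4 ligase, 1 h, 37 °C), PCR amplification and sequencing on an Illumina NextSeq500. Binding signal is the ratio of a hexamer's read frequency for a factor to its frequency for the tag-only sample.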
# ELK1 = target: T2, ELK1 (Homo sapiens, UniProt P19419 1-428); details: protein: recombinant; tags: N-terminal GST; dsDNA, one strand shown
# T2 sequence: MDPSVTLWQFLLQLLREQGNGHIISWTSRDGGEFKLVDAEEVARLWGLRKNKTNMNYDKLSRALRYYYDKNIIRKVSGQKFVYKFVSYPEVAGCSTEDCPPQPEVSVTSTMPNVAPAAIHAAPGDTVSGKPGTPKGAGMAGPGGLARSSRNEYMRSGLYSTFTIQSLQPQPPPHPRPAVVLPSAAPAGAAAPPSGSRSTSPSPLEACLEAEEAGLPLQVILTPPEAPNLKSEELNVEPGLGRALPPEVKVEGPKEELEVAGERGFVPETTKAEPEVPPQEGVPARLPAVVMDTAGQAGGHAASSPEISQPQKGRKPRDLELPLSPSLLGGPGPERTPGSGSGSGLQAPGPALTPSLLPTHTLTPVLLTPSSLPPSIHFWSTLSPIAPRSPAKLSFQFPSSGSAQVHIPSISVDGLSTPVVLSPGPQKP
# Method in brief: as §1
# GABPA = target: T3, GABPA (Homo sapiens, UniProt Q06546 1-454); details: protein: recombinant; tags: N-terminal GST; dsDNA, one strand shown
# T3 sequence: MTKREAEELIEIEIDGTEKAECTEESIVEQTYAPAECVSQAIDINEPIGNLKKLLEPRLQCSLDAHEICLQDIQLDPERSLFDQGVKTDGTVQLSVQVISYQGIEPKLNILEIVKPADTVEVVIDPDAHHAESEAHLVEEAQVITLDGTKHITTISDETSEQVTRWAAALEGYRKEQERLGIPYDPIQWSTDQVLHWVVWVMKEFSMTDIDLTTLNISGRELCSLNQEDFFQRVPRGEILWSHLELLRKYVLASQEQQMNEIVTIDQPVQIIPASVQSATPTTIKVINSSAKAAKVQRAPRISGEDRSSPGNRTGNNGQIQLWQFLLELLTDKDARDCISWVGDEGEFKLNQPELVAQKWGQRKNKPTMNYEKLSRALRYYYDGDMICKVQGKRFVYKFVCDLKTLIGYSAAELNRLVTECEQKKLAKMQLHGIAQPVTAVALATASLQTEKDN
# Method in brief: as §1
# ERG = target: T4, ERG (Homo sapiens, UniProt P11308 1-479); details: protein: recombinant; tags: N-terminal GST; dsDNA, one strand shown
# T4 sequence: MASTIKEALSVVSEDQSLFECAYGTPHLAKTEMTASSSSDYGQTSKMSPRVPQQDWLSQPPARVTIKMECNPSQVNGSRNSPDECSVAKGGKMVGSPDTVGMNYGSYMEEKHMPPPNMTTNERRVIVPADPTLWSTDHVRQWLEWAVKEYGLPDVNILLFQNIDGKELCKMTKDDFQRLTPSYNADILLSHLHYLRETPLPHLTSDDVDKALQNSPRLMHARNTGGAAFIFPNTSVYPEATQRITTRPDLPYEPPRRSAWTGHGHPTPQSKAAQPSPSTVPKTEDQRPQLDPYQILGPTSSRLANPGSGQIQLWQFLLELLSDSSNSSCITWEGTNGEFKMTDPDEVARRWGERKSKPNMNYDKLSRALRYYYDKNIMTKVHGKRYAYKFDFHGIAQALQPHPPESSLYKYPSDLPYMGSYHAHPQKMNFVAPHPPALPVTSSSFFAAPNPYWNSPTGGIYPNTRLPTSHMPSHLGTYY
# Method in brief: as §1
# ELF1 = ELF1 (Homo sapiens, UniProt P32519 1-619); details: protein: recombinant; tags: N-terminal GST; dsDNA, one strand shown
# Sequence of ELF1 (P32519 whole entry): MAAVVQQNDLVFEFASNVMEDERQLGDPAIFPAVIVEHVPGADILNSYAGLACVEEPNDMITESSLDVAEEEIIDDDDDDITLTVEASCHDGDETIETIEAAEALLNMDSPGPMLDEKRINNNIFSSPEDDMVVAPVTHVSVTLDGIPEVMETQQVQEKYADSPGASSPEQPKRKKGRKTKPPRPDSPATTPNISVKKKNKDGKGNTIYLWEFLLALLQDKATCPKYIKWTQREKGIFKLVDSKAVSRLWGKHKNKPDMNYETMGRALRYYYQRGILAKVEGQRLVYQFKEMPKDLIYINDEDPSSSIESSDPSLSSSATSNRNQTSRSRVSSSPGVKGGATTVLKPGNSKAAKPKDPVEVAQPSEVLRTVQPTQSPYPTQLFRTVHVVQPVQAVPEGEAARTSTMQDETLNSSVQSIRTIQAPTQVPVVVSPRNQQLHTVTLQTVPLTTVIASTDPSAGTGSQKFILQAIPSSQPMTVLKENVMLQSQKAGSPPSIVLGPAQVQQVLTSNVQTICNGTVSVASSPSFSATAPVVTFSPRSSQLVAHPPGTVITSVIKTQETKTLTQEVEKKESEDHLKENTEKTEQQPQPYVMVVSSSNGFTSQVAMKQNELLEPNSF
# Method in brief: as §1
# EHF = target: T5, EHF (Homo sapiens, UniProt Q9NZC4 1-300); details: protein: recombinant; tags: N-terminal GST; dsDNA, one strand shown
# T5 sequence: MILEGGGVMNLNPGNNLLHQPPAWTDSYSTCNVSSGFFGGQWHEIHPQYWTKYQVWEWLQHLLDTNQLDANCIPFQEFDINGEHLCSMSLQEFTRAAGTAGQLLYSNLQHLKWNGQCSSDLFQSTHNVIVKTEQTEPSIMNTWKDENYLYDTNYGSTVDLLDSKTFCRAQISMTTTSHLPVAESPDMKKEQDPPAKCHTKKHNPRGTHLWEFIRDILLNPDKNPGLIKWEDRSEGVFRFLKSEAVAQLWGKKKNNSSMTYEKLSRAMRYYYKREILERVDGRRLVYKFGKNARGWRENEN
# Method in brief: as §1
# SPI1 = SPI1 (Homo sapiens, UniProt P17947 1-270); details: protein: recombinant; tags: N-terminal GST; dsDNA, one strand shown
# Method in brief: as §1
# SPIB = SPIB (Homo sapiens, UniProt Q01892 1-262); details: protein: recombinant; tags: N-terminal GST; dsDNA, one strand shown
# Sequence of SPIB (Q01892 whole entry): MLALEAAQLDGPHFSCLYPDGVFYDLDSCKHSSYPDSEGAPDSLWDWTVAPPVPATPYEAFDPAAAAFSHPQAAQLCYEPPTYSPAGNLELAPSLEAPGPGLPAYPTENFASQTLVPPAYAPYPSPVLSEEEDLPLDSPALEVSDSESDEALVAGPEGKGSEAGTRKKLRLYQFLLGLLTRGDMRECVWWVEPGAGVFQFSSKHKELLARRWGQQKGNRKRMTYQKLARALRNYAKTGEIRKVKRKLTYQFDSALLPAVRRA
# Method in brief: as §1
# ELK3 = target: T6, ELK3 (Homo sapiens, UniProt P41970 1-407); details: protein: recombinant; tags: N-terminal GST; dsDNA, one strand shown
# T6 sequence: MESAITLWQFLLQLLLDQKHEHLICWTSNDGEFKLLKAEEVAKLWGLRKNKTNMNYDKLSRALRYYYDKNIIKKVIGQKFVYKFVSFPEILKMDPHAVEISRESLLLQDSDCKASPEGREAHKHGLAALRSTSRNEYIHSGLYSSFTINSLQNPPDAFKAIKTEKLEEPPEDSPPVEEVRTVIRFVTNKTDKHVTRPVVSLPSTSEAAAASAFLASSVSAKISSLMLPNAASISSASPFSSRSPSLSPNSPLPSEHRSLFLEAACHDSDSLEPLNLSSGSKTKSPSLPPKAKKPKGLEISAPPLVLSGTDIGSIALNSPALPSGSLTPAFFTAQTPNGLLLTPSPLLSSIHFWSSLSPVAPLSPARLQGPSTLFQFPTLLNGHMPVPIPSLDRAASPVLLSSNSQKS
# Method in brief: as §1
# FEV = target: T7, FEV (Homo sapiens, UniProt Q99581 1-238); details: protein: recombinant; tags: N-terminal GST; dsDNA, one strand shown
# T7 sequence: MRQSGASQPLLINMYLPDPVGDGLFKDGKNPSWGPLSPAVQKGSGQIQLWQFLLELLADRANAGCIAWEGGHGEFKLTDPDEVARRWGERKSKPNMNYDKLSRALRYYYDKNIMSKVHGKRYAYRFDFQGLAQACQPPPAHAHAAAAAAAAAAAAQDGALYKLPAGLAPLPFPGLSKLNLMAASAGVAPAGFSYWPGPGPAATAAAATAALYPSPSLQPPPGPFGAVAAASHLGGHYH
# Method in brief: as §1
# ETV5 = ETV5 (Homo sapiens, UniProt P41161 1-510); details: protein: recombinant; tags: N-terminal GST; dsDNA, one strand shown
# Sequence of ETV5 (P41161 whole entry): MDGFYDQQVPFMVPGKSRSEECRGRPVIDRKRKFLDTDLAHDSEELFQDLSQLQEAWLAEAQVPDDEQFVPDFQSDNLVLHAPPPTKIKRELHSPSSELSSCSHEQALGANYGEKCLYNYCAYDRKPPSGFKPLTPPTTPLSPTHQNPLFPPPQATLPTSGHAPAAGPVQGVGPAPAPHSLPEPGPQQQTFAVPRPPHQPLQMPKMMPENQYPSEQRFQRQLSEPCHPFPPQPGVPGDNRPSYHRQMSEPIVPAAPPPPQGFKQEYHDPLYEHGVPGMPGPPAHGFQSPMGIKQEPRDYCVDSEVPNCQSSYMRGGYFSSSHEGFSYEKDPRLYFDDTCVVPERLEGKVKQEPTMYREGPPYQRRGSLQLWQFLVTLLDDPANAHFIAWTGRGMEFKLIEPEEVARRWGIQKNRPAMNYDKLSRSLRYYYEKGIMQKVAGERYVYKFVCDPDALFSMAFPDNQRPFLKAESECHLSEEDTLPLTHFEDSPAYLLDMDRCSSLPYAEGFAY
# Method in brief: as §1
# HSF1 = HSF1 (Homo sapiens, UniProt Q00613 1-529); details: protein: recombinant; tags: N-terminal GST; chain copies: 3; dsDNA, one strand shown
# Sequence of HSF1 (Q00613 whole entry): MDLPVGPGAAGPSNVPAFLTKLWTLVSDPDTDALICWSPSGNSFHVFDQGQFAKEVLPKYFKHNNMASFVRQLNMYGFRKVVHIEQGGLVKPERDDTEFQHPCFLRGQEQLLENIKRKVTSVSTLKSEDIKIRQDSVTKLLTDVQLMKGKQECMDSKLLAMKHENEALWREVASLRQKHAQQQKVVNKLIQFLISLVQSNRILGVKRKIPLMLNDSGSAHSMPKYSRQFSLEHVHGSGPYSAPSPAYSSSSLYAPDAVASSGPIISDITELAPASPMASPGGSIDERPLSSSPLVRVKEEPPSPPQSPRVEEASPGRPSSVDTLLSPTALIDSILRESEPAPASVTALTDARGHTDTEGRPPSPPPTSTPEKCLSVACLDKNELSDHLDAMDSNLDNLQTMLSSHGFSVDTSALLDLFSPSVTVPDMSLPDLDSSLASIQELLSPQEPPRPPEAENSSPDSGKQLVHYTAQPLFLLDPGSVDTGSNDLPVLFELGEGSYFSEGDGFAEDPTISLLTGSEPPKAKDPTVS
# Method in brief: as §1
# SPIC = target: T8, SPIC (Homo sapiens, UniProt Q8N5J4 1-248); details: protein: recombinant; tags: N-terminal GST; dsDNA, one strand shown
# T8 sequence: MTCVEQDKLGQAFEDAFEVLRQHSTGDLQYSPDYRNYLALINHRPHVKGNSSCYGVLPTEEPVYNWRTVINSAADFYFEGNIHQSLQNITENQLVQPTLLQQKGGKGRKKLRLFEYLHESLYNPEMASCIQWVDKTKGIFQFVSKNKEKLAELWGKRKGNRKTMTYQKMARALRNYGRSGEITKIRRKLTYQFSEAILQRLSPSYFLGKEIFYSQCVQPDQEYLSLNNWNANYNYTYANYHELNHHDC
# Method in brief: as §1
# ELF4 = ELF4 (Homo sapiens, UniProt Q99607 1-663); details: protein: recombinant; tags: N-terminal GST; dsDNA, one strand shown
# Sequence of ELF4 (Q99607 whole entry): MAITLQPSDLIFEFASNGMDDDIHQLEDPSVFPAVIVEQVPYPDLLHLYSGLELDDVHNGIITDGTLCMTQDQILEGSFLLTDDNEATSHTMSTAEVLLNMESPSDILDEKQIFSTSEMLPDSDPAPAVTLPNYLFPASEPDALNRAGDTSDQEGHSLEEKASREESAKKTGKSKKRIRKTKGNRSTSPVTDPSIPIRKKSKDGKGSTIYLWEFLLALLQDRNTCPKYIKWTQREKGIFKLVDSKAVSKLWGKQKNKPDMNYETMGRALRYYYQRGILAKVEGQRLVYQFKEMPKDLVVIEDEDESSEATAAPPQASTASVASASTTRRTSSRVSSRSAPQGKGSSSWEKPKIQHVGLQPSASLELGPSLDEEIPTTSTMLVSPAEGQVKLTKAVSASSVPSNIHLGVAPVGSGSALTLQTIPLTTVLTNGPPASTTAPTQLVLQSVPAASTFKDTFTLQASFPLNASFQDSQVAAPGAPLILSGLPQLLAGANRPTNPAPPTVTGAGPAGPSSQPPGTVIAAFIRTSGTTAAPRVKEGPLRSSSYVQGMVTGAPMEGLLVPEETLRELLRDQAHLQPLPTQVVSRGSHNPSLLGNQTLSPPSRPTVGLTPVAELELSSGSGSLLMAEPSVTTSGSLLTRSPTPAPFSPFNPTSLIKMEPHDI
# Method in brief: as §1
# ELK4 = target: T9, ELK4 (Homo sapiens, UniProt P28324-2 1-405); details: protein: recombinant; tags: N-terminal GST; dsDNA, one strand shown
# T9 sequence: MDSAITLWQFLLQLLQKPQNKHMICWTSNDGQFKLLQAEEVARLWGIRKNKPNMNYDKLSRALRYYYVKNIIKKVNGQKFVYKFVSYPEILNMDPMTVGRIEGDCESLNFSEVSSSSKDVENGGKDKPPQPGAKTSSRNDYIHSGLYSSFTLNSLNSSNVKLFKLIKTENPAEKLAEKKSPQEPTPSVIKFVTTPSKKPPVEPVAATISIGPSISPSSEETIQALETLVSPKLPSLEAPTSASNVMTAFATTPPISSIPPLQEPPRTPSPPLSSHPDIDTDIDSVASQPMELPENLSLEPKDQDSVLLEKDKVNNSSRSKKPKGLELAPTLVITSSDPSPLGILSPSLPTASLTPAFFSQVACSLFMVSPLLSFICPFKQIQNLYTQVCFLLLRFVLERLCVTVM
# Method in brief: as §1
# ETV2 = target: T10, ETV2 (Homo sapiens, UniProt O00321 1-342); details: protein: recombinant; tags: N-terminal GST; dsDNA, one strand shown
# T10 sequence: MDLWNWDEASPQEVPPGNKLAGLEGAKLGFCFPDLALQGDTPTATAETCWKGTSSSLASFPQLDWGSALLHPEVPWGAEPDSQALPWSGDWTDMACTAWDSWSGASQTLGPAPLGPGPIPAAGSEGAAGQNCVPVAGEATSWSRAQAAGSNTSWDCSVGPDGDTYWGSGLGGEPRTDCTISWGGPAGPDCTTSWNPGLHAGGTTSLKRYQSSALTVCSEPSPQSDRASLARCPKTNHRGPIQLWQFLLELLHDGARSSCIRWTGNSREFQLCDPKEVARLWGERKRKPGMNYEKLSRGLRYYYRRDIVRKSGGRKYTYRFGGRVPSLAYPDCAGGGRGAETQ
# Method in brief: as §1
# ELF3 = target: T11, ELF3 (Homo sapiens, UniProt P78545 1-371); details: protein: recombinant; tags: N-terminal GST; dsDNA, one strand shown
# T11 sequence: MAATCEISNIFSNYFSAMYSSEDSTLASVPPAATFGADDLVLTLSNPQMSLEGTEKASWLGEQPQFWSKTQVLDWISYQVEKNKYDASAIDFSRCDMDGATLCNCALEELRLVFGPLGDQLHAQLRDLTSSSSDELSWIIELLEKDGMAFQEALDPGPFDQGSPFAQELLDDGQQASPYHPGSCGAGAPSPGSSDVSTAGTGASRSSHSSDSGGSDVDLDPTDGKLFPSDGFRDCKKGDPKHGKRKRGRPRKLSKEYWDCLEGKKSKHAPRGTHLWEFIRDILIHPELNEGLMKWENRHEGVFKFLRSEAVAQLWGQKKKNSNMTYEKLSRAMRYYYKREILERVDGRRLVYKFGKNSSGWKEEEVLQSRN
# Method in brief: as §1
# CRX = CRX (Homo sapiens, UniProt O43186 1-299); details: protein: recombinant; tags: N-terminal GST; dsDNA, one strand shown
# Sequence of CRX (O43186 whole entry): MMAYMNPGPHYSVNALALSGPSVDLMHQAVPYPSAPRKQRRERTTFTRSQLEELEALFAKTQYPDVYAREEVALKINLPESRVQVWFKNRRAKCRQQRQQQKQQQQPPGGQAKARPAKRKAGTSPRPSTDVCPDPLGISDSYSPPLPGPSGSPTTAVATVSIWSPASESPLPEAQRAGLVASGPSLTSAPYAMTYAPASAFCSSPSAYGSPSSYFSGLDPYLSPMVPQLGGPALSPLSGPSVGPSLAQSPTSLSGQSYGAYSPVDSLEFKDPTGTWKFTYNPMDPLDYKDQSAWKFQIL
# Method in brief: as §1
# ETV1 = ETV1 (Homo sapiens, UniProt P50549 1-477); details: protein: recombinant; tags: N-terminal GST; dsDNA, one strand shown
# Sequence of ETV1 (P50549 whole entry): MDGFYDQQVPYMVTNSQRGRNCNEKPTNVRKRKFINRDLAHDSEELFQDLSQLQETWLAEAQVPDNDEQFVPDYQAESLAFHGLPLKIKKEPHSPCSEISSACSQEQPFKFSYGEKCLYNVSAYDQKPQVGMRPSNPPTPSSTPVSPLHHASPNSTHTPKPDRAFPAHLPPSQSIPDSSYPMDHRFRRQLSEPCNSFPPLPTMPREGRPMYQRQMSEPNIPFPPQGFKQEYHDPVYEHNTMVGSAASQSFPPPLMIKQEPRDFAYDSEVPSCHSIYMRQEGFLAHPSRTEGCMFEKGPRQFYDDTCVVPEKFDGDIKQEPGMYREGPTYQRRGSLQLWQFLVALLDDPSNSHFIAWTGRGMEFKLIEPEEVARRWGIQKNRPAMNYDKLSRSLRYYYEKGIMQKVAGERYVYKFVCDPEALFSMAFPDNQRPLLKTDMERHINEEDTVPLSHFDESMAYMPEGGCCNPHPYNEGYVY
# Method in brief: as §1
sequence,measurement,setting,value
GATGTT,binding signal,FLI1,"1.28 fold enrichment (6-mer frequency, TF over GST control)"
same,binding signal,ELK1,"1.34 fold enrichment (6-mer frequency, TF over GST control)"
same,binding signal,GABPA,"1.27 fold enrichment (6-mer frequency, TF over GST control)"
same,binding signal,ERG,"1.28 fold enrichment (6-mer frequency, TF over GST control)"
same,binding signal,ELF1,"1.25 fold enrichment (6-mer frequency, TF over GST control)"
same,binding signal,EHF,"1.32 fold enrichment (6-mer frequency, TF over GST control)"
same,binding signal,SPI1,"1.25 fold enrichment (6-mer frequency, TF over GST control)"
same,binding signal,SPIB,"1.2 fold enrichment (6-mer frequency, TF over GST control)"
same,binding signal,ELK3,"1.22 fold enrichment (6-mer frequency, TF over GST control)"
same,binding signal,FEV,"1.22 fold enrichment (6-mer frequency, TF over GST control)"
same,binding signal,ETV5,"1.31 fold enrichment (6-mer frequency, TF over GST control)"
same,binding signal,HSF1,"1.18 fold enrichment (6-mer frequency, TF over GST control)"
same,binding signal,SPIC,"1.39 fold enrichment (6-mer frequency, TF over GST control)"
same,binding signal,ELF4,"1.22 fold enrichment (6-mer frequency, TF over GST control)"
same,binding signal,ELK4,"1.16 fold enrichment (6-mer frequency, TF over GST control)"
same,binding signal,ETV2,"1.21 fold enrichment (6-mer frequency, TF over GST control)"
same,binding signal,ELF3,"1.22 fold enrichment (6-mer frequency, TF over GST control)"
same,binding signal,CRX,"1.08 fold enrichment (6-mer frequency, TF over GST control)"
same,binding signal,ETV1,"1.25 fold enrichment (6-mer frequency, TF over GST control)"
